Lassa entry inh: blocks Lassa virus binding to or entry into cells; Potency, µM (titrated, usually from 37.9 µM), inactives show top-dose activity change, negative = inhibition, usual class: inhibitors; Lassa virus pseudotype entry inhibition, cell reporter; 300,000 tested, 1.2% active; AID 540256; calls by dose curve; tested in HEK293 cells; further: potency means the concentration at half of the fitted maximal effect; nearly all actives have a fitted effect of over 50% in size
FMDV antiviral: blocks foot and mouth disease virus; FMDV antiviral cell-based qHTS; Potency, µM (doses to about 57.9 µM), without a hit: at the top dose activity change, negative = inhibition, most hits filed as inhibitors; 410,000 tested, 1.2% active; AID 1159524; calls by dose curve; tested in HEK293T cells; further: read-out not given here; potency means the concentration at half of the fitted maximal effect; nearly all actives have a fitted effect of over 45% in size
HCMV inh: inhibitors of human cytomegalovirus; 410,000 tested, 4.5% active; HFF cells, HCMV-luciferase reporter, 72 h; hits give low values; activity change, negative = inhibition, % at 57.5 µM; in the data active means activity change below about -60%; inconclusive means no clear call, values can overlap the other calls; inactive means above about -39%
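Two compound doses tested in HFFs infected with HCMV-luciferase, MOI 1 PFU/cell, 72 h at 37C. Lysate luminescence read with OneGlo; data normalized against buffer-only and 10uM Salinomycin inhibitor controls.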
Vaccinia mCherry: vaccinia inhibition (mCherry reporter); Vaccinia virus mCherry reporter infection, fluorescence; Potency, µM (titrated, usually from 36.5 µM), inactives show at the top dose activity change, negative = inhibition, hits mostly inhibitors; 310,000 tested, 0.63% active; AID 720579; calls by dose curve; tested in A549 cells; further: potency means the concentration at half of the fitted maximal effect; nearly all actives have a fitted effect of over 35% in size
Marburg entry inh: blocks Marburg virus binding to or entry into cells; Marburg virus pseudotyped entry inhibition, cell reporter; Potency, µM (titrated, usually from 37.8 µM), without a hit: at the top dose activity change, negative = inhibition, actives largely listed as inhibitors; 300,000 tested, 1.8% active; AID 540276; calls by dose curve; tested in HEK293 cells; further: potency means the concentration at half of the fitted maximal effect
VACV Venus inh: inhibitors of vaccinia virus (Venus reporter); Vaccinia virus Venus reporter expression, fluorescence; Potency, µM (titrated, usually from 36.5 µM), inactives show at the top dose activity change, negative = inhibition, actives largely listed as inhibitors; 330,000 tested, 0.46% active; AID 720580; calls by dose curve; tested in A549 cells; further: potency means the concentration at half of the fitted maximal effect; nearly all actives have a fitted effect of over 30% in size
An asterisk follows results filed as active; i = inactive; ? = inconclusive; · = no result shown; ! = not active in a repeat; [ ] = dose if it differs, or a comment. Only some compounds are listed: those with a hit (about 6.5% of all), similar ones and a draw of the others. On the % scale 0 is the no-effect control and ±100 the full control effect.

SMILES	Lassa entry inh	FMDV antiviral	HCMV inh	Vaccinia mCherry	Marburg entry inh	VACV Venus inh
O=C(c1cc(COc2ccc3ncccc3c2)on1)N1CCC(O)CC1	-25.5%	-26.8%	-82.4*	-29.8%	?	-19.7%
CCN(CC)S(=O)(=O)c1cc(C(=O)OCC(=O)Nc2ccc(-c3nc4ccc(C)cc4s3)cc2)ccc1F	3.16µM*!	-17.3%	?	i	?	-4.7%
O=C(Nc1ccc(Br)cc1)c1ccc(F)c(S(=O)(=O)NCc2cccs2)c1	3.98µM*	-0.5%	-92.3*	?	?	?
COc1ccc(S(=O)(=O)/N=C2\C=C(Nc3ccc(O)cc3)C(=O)c3ccccc32)cc1	?	7.94µM*	-99.0*	5.01µM*	?	3.55µM*
OCc1ccc(O)c2ncccc12	?	-23.8%	-97.7*	·	?	?
COc1ccc(/C=C/C(=O)Nc2ccc3nc4c(c(Nc5ccccc5OC)c3c2)CCCC4)cc1	22.1%[46.1 µM]	0.0%	-102.1*	-12.4%[7.34 µM]	?	-22.7%[7.34 µM]
CCC(C)SCc1nc2ccccc2[nH]1 (configuration not stated)	1.6%	1.7%	-62.7*	-16.1%[1.46 µM]	6.5%	-17.5%
CCCN1CCc2cccc3c2[C@H]1Cc1ccc(O)c(O)c1-3	?	-20.5%	·	-1.1%	?	-8.9%
CS(=O)(=O)c1cccc(NC(=O)C2CC2)c1	1.0%[46.1 µM]	-10.9%	-33.0	?	-6.9%[46.1 µM]	-12.7%
O=C(/C=C/Sc1ccccc1)c1ccc(Cl)cc1	-71.2%	·	-76.3*	-14.1%	?	-3.6%
COc1ccc(NS(=O)(=O)c2cc(NC(=O)c3cnccn3)ccc2N2CCCC2)cc1	-27.4%	42.8%	?	-26.9%	-10.6%	?
Cc1cccc(-n2c(O)c(C=Nc3cc(O)ccc3C)c3ccccc3c2=O)n1	5.7%	-16.8%	?	-1.7%	?	-11.2%
Cc1cnc(C)c(N2CCN(Cc3nc(-c4ccc(C)o4)oc3C)CC2)n1	8.4%	-5.2%	?	-13.3%	-14.7%[46.1 µM]	-9.6%
COc1cc(/C=N/NC(=O)c2nnn(-c3nonc3N)c2C)ccc1OCc1ccc(Cl)cc1	·	28.4%	-60.5*	-4.9%	·	?
CCOc1ccccc1N(C)C(=O)c1cc(S(=O)(=O)NCc2ccc(C)cc2)ccc1F	-23.0%[46.1 µM]	-22.7%	-34.1	-14.8%	·	-0.8%
Cc1oc(-c2ccc(Cl)cc2)nc1CS(=O)CC(=O)NCCCN1CCOCC1 (configuration not stated)	·	-4.9%	-33.8	·	·	·
O=C(CCS(=O)(=O)c1nc(-c2cccs2)cc(C(F)(F)F)n1)Nc1ccc(OC(F)(F)F)cc1	?	-19.5%	37.7	-12.0%	?	2.1%
Cc1c(Cl)cccc1-n1ncc(C(=O)N2CCC(C)CC2)c1C1CCN(C(=O)OC(C)(C)C)CC1	-2.2%[46.1 µM]	-28.8%	16.8	-5.9%	·	-1.0%
CCC(Sc1nc2ncccc2[nH]1)C(=O)NCCc1ccccc1 (configuration not stated)	·	-9.9%	-61.3*	-11.9%	·	0.8%
Brc1ccc2c(ccc[n+]2CCc2ccccc2)c1	·	·	·	-2.9%	·	-14.4%
CCOC(=O)N1C(=O)C[C@H](C(=O)N2CCOCC2)[C@H]1c1ccc(OC)cc1	·	·	-14.4	·	·	·
O=C(c1ccccc1)N1CCOC(O)(c2ccccc2)C1c1ccccc1 (configuration not stated)	23.4%[46.1 µM]	18.1%	-61.1*	-23.9%	-3.8%	-10.2%
O=C(Nc1nc(-c2ccc([N+](=O)[O-])cc2)cs1)c1c(F)cccc1F	?	-17.4%	-12.0	·	-17.0%	·
Nc1ncc(-c2ccc([N+](=O)[O-])cc2)cn1	19.7%	10.1%	-94.8*	-27.1%	?	-21.8%
COc1ccc(CNC(=O)C(=O)NCC(c2cccs2)S(=O)(=O)c2ccc(C)cc2)cc1 (configuration not stated)	-24.7%[46.1 µM]	?	-16.3	-14.1%	·	-4.3%
SMILES	Lassa entry inh	FMDV antiviral	HCMV inh	Vaccinia mCherry	Marburg entry inh	VACV Venus inh
O=C(O)c1ccc(N/N=C/c2ccc(-c3ccc(Br)cc3)o2)cc1	?	1.7%	14.6	11.2µM*	?	?
Cc1nnc(SCc2nnc(-c3cccs3)o2)n1Cc1ccccc1	6.6%	-9.8%	-6.9	i	-16.4%	-8.3%
CC(=O)Nc1ccc(S(=O)(=O)Nc2cccc(NC(=O)c3ccco3)c2)cc1	-4.5%[46.1 µM]	11.7%	-70.8*	-12.3%	-8.8%[46.1 µM]	3.1%
CC1CC(C)CN(S(=O)(=O)c2ccc3c(c2)oc(=O)n3CC(=O)N(C)Cc2ccccc2)C1 (configuration not stated)	·	-27.2%	-79.0*	?	·	?
CN(C)c1nc2n(c(=O)n1)[C@H](C#N)CS2	·	·	·	·	1.8%	·
COc1ccccc1N1CCN(C(=O)CCCN2C(=O)c3cccc4cccc(c34)C2=O)CC1	-14.8%	?	7.5	11.2µM*	?	-27.5%
COCC(=O)OC1CCn2c1nc1c2C(=O)C(C)=C(NC(C)=O)C1=O (configuration not stated)	3.16µM*	10µM*	-79.2*	?	?	?
COc1ccc2c(c1)[C@@H](NC(=O)OCc1ccccc1)[C@H](C)[C@@H](c1ccccc1)N2Cc1cccc(F)c1	·	·	-9.8	·	·	·
CC(C)C[C@H](NC(=O)NCc1ccc(F)cc1)C(=O)O	-2.6%	3.8%	5.5	i	8.0%	-2.7%
CCCC(C(=O)NC1CCCC1)N(C(=O)Cn1nnc(-c2ccc(C)o2)n1)C1CCCC1 (configuration not stated)	?	-12.7%	8.1	·	25.9µM*	·
O=C(CCCN1C(=O)c2ccccc2C1=O)NCc1ccco1	1.1%	-10.8%	-4.2	·	1.3%[46.1 µM]	-10.5%
O=C(COc1ccc(Br)cc1)N1CCN(Cc2c[nH]c3ccccc23)CC1	?	-25.4%	9.8	14.1µM*	?	?
O=c1cccccc1NCc1ccccc1	25.9%	47.4%	-32.9	·	9.9%	·
CCc1c(C)c2ccc(O)c(CN3CCN(c4cc(Cl)ccc4C)CC3)c2oc1=O	26.3%[46.1 µM]	-5.8%	6.8	-4.6%	3.1%[46.1 µM]	-4.1%
CCOc1cc(CNc2ccc3c(c2)OCCO3)cc(Br)c1OC	?	25.1µM*	-86.5*	?	?	?
Cc1c(O)ccc(/C=N/Nc2ncccc2[N+](=O)[O-])c1O	?	-19.7%	-69.0*	?	?	-28.2%
Cc1ccc(CN2C[C@H](Sc3ccccn3)C[C@H]2C(=O)Nc2ccc3sc(C)nc3c2)c(C)c1	·	6.4%	·	-13.3%	·	-14.1%
Cc1ccccc1NC(=O)CSc1nccn1C	21.7%[46.1 µM]	0.2%	-0.2	13.9%	10.9%[46.1 µM]	11.3%
COc1ccc(/C=N/NC(=O)c2cccnc2)cc1COc1ccc([N+](=O)[O-])cc1	?	28.2µM*	?	-19.0%	?	-26.8%
C[C@@H]1CN(Cc2ccc3c(c2)CN(Cc2cccn2-c2ccccn2)CCO3)C[C@H](C)O1	·	-8.4%	·	-8.8%	·	4.9%
COc1cc(CNC23CC4CC(CC(C4)C2)C3)ccc1OCc1ccccc1	19.6%[46.1 µM]	-8.3%	-28.1	i	5.01µM*	-7.3%
COc1ccccc1-c1nnc(SCC(=O)c2c(N)n(C3CC3)c(=O)[nH]c2=O)o1	·	-13.3%	3.4	·	·	·
Cc1cc(NC(=O)CCC(=O)N(c2ccccc2)C(C(=O)NC2CCCCC2)c2cccs2)no1 (configuration not stated)	-12.7%	-1.2%	-64.6*	·	?	0.6%
CCc1ccccc1NC(=O)CN(Cc1ccccc1)S(=O)(=O)c1ccc2nc(C)sc2c1	27.1%[46.1 µM]	-23.2%	-4.6	-13.9%	·	-13.0%
COc1cc2c(cc1OC)C(Cc1ccc(O)cc1)N(C)CC2 (configuration not stated)	0.0%	-13.4%	-17.5	-8.4%	-8.2%	-3.6%

Assay outcomes from PubChem.
